A short description of assay [1]: ATG_E_Box_CIS: Attagene CIS-FACTORIAL HepG2 Assay for human Enhancer Box (E-box) (AID 2282936). The settings on record: HepG2 E-box cis-reporter transcription, actives raise or lower the signal. The procedure, abridged: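 Transiently transfected HepG2, endogenous TF-driven reporters, 24 h dosing. Readout: RT-PCR plus capillary electrophoresis of fluorescent reporter fragments. Gain or loss of signal fitted bidirectionally against DMSO baseline.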

In assay [2] the target is Heat shock factor protein 1 (Homo sapiens) (UniProt Q00613). Put plainly: ATG_HSE_CIS: Attagene CIS-FACTORIAL HepG2 Assay for human Heat Shock Transcription Factor 1 (HSE) (AID 2282953). The settings on record: HepG2 HSE cis-reporter, Attagene RNA transcription; actives raise or lower the signal. The procedure, abridged: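 Endogenous transcription factor activity captured via cis-promoter reporter units transfected into HepG2; treatment lasted 24 h. Fluorescence intensity of reporter fragments analysed with bidirectional curve fitting, DMSO baseline.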
Chain of Heat shock factor protein 1 (Homo sapiens) (Q00613 whole entry, looked up, the tested form may be a part): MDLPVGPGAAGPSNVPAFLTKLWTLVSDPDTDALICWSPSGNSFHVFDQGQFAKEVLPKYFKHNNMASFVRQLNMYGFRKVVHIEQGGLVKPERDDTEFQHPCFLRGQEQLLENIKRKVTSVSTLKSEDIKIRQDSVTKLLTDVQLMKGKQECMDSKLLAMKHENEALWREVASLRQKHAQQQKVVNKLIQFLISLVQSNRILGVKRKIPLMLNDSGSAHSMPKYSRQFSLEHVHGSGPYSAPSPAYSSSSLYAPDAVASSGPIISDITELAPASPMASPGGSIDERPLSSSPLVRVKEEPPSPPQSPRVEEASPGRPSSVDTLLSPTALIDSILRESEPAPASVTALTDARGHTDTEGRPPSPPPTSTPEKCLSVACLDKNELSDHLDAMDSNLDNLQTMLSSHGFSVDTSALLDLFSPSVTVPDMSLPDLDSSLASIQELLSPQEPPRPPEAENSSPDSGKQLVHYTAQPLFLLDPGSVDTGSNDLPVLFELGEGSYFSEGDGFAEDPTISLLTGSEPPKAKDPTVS

Assay [3] is described as follows: ATG_PPRE_CIS: Attagene CIS-FACTORIAL HepG2 Assay for human Peroxisome Proliferator-activated Response Element (PPRE) (AID 2282958). The note with it: HepG2 PPRE cis-element reporter, Attagene transcription factor profiling; actives raise or lower the signal. The procedure, abridged:
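Multiplexed reporter transcription units under cis-regulatory promoters were transfected into HepG2 cells to capture endogenous factor activity. A 24 h incubation preceded RNA isolation and fluorescent RT-PCR fragment analysis.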

Assay [4] in a line: ATG_RORE_CIS: Attagene CIS-FACTORIAL HepG2 Assay for human RAR-related Orphan Receptor Element (RORE) (AID 2282959). The settings on record: HepG2 Attagene cis-factorial RORE reporter, mRNA; actives raise or lower the signal. The procedure, abridged:
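Fluorescence intensity of reporter-specific cDNA fragments, separated by capillary electrophoresis, gives the signal. Source: HepG2 liver cells transiently transfected with cis-element reporters and exposed 24 h; DMSO-normalized bidirectional fit.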

For assay [5], the target named is Transcription factor Sp1 (Homo sapiens) (UniProt P08047). Nature of the assay: ATG_Sp1_CIS: Attagene CIS-FACTORIAL HepG2 Assay for human Specificity Protein 1 (Sp1) (AID 2282961). The note with it: HepG2 Sp1 cis-reporter transcription, actives raise or lower the signal. The procedure, abridged:
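Sp1-driven reporter mRNA, read as capillary electrophoresis fluorescence after RT-PCR, in transiently transfected HepG2 cells dosed for 24 h; signal change in either direction relative to DMSO.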

The nature of assay [6]: ATG_SREBP_CIS: Attagene CIS-FACTORIAL HepG2 Assay for human Sterol Regulatory Element Binding (SREBP) (AID 2282962). The note with it: HepG2 Attagene cis-factorial SREBP reporter, mRNA; actives raise or lower the signal. Summed up: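 Endogenous factor activity is measured in HepG2 through multiplexed reporter units under cis-element control. Following a 24 h incubation, reporter transcripts are reverse-transcribed, PCR-amplified and sized by capillary electrophoresis; activity is fitted in both directions relative to DMSO.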

Assay [7] can be described thus: ATG_TCF_b_cat_CIS: Attagene CIS-FACTORIAL HepG2 Assay for human T-Cell-Factor with beta-catenin (TCF/b-cat) (AID 2282965). The note with it: HepG2 TCF/beta-catenin cis-reporter transcription, actives raise or lower the signal. Summed up: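 Cells of the HepG2 line carry transiently transfected reporter units whose promoters respond to endogenous factors. Twenty-four hours post-dosing, reporter mRNA induction is measured by fluorescent RT-PCR and capillary electrophoresis, with DMSO as baseline.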

A short description of assay [8]: ATG_TAL_CIS: Attagene CIS-FACTORIAL HepG2 Assay for human TAL Basal Promoter (AID 2282966).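 Also: background control endpoint measuring basal TAL promoter reporter mRNA not a specific factor.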 The settings on record: HepG2 Attagene cis-factorial TAL promoter reporter; actives raise or lower the signal. Summed up:
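Basal-promoter background-control endpoint from a multiplexed HepG2 reporter panel. Cells were exposed 24 h, then reporter mRNA was read by RT-PCR/CE fluorescence and fitted in both directions relative to DMSO.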

Assay [9] is described as follows: ATG_TGFb_CIS: Attagene CIS-FACTORIAL HepG2 Assay for human Transforming Growth Factor (TGF) (AID 2282967). The note with it: HepG2 Attagene CIS TGFb reporter, mRNA transcription; actives raise or lower the signal. Summed up: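 Bidirectional fitting relative to DMSO gave the endpoint. Underlying data: reporter mRNA from HepG2 cells carrying transiently transfected cis-regulated reporter constructs, harvested 24 h after dosing and analyzed by RT-PCR and capillary electrophoresis.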

Assay [10] can be described thus: ATG_VDRE_CIS: Attagene CIS-FACTORIAL HepG2 Assay for human Vitamin D Receptor Element (VDRE) (AID 2282968). The note with it: HepG2 VDRE cis-reporter transcription, actives raise or lower the signal. The procedure, abridged:
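Transient MRTU transfection of HepG2, 24 h compound exposure. Readout: reporter transcripts via RT-PCR and capillary electrophoresis, fluorescence. Bidirectional fit vs DMSO.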

For assay [11], the target named is X-box-binding protein 1 (Homo sapiens) (UniProt P17861). Put plainly: ATG_Xbp1_CIS: Attagene CIS-FACTORIAL HepG2 Assay for human X-box Binding Protein 1 (XBP1) (AID 2282972). The note with it: HepG2 XBP1 cis-element reporter, Attagene multiplex; actives raise or lower the signal. Summed up:
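Multiplexed cis-reporter readout in transfected HepG2 liver cells. Exposure lasted 24 hours. Activity in either direction was fitted against DMSO as negative control and baseline.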

The nature of assay [12]: ATG_M_32_TRANS: Attagene TRANS-FACTORIAL HepG2 Assay for M32 Transcription Factor (Internal Marker) (AID 2282984; active = hit-call score of the fitted dose curve at least 0.9, where 1 is the maximum;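 also: transcript level of a background control reporter unit measured by RT-PCR and capillary electrophoresis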). The settings on record: HepG2 Attagene TRANS M32 internal marker reporter. Summed up: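 Read-out: fluorescent reporter cDNA fragments resolved by capillary electrophoresis after RT-PCR of total RNA. Transfected HepG2 cells were exposed to chemical for 24 h. Activity scored in the positive direction relative to DMSO.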

Assay [13] concerns the target Transcriptional activator Myb (Homo sapiens) (UniProt P10242). Nature of the assay: ATG_Myb_CIS: Attagene CIS-FACTORIAL HepG2 Assay for human Myeloblastosis (Myb) Proto-Oncogene Transcription Factor (AID 2282986). The settings on record: HepG2 Attagene CIS-FACTORIAL Myb reporter transcription; actives raise or lower the signal. Summed up:
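Fluorescence signals from capillary electrophoresis of RT-PCR-amplified reporter cDNA give the read-out. Cells: HepG2 transfected with multiple cis-regulated reporter units. Exposure lasts 24 hours; DMSO defines baseline for gain or loss of signal.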

Assay [14] has as its target Nuclear respiratory factor 1 (Homo sapiens) (UniProt Q16656). Put plainly: ATG_NRF1_CIS: Attagene CIS-FACTORIAL HepG2 Assay for human Nuclear Respiratory Factor 1 (NRF1) Orphan Gene (AID 2282987). The note with it: HepG2 NRF1 cis-element reporter, Attagene multiplex; actives raise or lower the signal. The procedure, abridged: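 Transcriptional reporter readout, one component of a 52-endpoint multiplexed HepG2 panel. Exposure 24 h; mRNA detected via RT-PCR and fluorescent capillary electrophoresis; fitting in both directions against DMSO.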

Assay [15] is described as follows: ATG_NFI_CIS: Attagene CIS-FACTORIAL HepG2 Assay for human Nuclear Factor I (NFI) (AID 2282989). The settings on record: HepG2 cis-regulatory reporter, NFI response element transcription; actives raise or lower the signal. Summed up: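 Cells: human liver HepG2, transiently transfected with promoter-regulated reporter transcription units. Exposure 24 h. Detection: fluorescent RT-PCR products separated by capillary electrophoresis, normalised to DMSO negative control.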

In assay [16] the target is Myc proto-oncogene protein (Homo sapiens) (UniProt P01106). Put plainly: ATG_Myc_CIS: Attagene CIS-FACTORIAL HepG2 Assay for human Myelocytomatosis (Myc) Proto-Oncogene Transcription Factor (AID 2282990). The settings on record: HepG2, Attagene cis-reporter transcription factor activity; actives raise or lower the signal. The procedure, abridged:
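Fluorescence intensity of reporter-specific cDNA fragments, separated by capillary electrophoresis, gives the signal. Transfected HepG2 cells carrying cis-promoter reporter constructs are incubated with compound for 24 h; DMSO serves as baseline.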

A short description of assay [17]: ATG_NRF2_ARE_CIS: Attagene CIS-FACTORIAL HepG2 Assay for human Nuclear Factor Erythroid 2 Related Factor 2 (NFR2) response to Antioxidant Response Elements (ARE) (AID 2282992).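 As to AC50: reporter mRNA level measured by RT-PCR and capillary electrophoresis fluorescence.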 The settings on record: HepG2 Attagene ARE/NRF2 reporter, transcription factor activity; actives raise or lower the signal. The procedure, abridged:
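Endogenous transcription factor activity in human liver HepG2 cells is tracked via a cis-element-driven reporter within a multiplexed set. mRNA induction is read by RT-PCR and capillary electrophoresis after 24 h, with DMSO as baseline.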

The nature of assay [18]: ATG_Oct_MLP_CIS: Attagene CIS-FACTORIAL HepG2 Assay for human Octamer-Binding Transcription Factor (Oct) (AID 2282993). The note with it: HepG2 Attagene cis-factorial Oct reporter, mRNA; actives raise or lower the signal. The procedure, abridged: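 HepG2, transient MRTU transfection, cis promoter elements; 24 h dosing; RT-PCR/CE fluorescence read-out of reporter mRNA; fit both directions vs DMSO.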

For assay [19], the target named is Cellular tumor antigen p53 (Homo sapiens) (UniProt P04637). Nature of the assay: ATG_p53_CIS: Attagene CIS-FACTORIAL HepG2 Assay for human p53 Transcription Factor (AID 2282994). The note with it: HepG2 p53 cis-element reporter, Attagene mRNA; actives raise or lower the signal. The procedure, abridged: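 Steps: transfect HepG2 with multiplexed cis reporter constructs; dose chemicals 24 h; extract RNA, reverse-transcribe, PCR-amplify reporter sequences; FAM-label, HpaI-digest, resolve fragments by CE. Activity fitted both directions relative to DMSO.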
Chain of Cellular tumor antigen p53 (Homo sapiens) (P04637 whole entry, looked up, the tested form may be a part): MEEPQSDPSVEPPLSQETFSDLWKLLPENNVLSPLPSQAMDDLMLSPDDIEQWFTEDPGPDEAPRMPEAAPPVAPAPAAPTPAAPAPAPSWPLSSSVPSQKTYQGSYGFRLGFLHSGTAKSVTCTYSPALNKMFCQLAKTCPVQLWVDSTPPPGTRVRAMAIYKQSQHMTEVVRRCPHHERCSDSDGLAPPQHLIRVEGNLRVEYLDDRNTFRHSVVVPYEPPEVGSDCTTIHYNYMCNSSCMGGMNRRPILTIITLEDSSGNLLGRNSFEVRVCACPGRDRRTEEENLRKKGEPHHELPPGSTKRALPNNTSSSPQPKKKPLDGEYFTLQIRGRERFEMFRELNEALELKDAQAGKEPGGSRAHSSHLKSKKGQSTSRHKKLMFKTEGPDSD

Assay [20] deals with Peroxisome proliferator-activated receptor gamma (Homo sapiens) (UniProt P37231). Nature of the assay: ATG_PPARg_TRANS: Attagene TRANS-FACTORIAL HepG2 Assay for human Peroxisome Proliferator-activated Receptor-gamma (PPARg) (AID 2283007; active = hit-call score of the fitted dose curve at least 0.9, where 1 is the maximum). The procedure, abridged: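 Multiplexed reporter transcription units in HepG2, 24 h dosing, reporter transcripts quantified by fluorescent RT-PCR and capillary electrophoresis. Increase over DMSO scored.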
Chain of Peroxisome proliferator-activated receptor gamma (Homo sapiens) (P37231 whole entry, looked up): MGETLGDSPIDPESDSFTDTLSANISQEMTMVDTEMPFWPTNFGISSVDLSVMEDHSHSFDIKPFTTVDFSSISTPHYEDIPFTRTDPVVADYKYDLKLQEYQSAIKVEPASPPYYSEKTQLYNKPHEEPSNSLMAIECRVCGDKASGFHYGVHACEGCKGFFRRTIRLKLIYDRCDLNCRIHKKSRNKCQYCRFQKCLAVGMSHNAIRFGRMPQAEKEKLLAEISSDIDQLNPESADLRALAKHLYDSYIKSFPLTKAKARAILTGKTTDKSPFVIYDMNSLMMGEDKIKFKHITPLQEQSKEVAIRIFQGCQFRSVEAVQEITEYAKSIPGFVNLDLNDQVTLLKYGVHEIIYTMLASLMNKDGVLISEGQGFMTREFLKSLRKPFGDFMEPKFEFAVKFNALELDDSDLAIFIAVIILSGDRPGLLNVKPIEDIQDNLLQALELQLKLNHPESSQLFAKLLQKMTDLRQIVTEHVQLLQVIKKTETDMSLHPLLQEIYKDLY

Records with an inconclusive call do not appear. Activity calls are given as the source filed them. The calls were made as follows, unless noted: active = hit-call score of the fitted dose curve at least 0.9, where 1 is the maximum; inactive = score below 0.9.

Chain of X-box-binding protein 1 (Homo sapiens) (P17861 whole entry, looked up): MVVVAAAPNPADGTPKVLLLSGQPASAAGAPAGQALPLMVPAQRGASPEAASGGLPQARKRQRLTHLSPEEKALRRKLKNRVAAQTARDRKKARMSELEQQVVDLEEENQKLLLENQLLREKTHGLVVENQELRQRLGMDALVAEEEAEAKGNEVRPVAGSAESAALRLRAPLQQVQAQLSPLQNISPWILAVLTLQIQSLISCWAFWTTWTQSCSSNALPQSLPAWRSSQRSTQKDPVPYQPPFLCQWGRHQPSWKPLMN
Chain of Myc proto-oncogene protein (Homo sapiens) (P01106 whole entry, looked up, the tested form may be a part): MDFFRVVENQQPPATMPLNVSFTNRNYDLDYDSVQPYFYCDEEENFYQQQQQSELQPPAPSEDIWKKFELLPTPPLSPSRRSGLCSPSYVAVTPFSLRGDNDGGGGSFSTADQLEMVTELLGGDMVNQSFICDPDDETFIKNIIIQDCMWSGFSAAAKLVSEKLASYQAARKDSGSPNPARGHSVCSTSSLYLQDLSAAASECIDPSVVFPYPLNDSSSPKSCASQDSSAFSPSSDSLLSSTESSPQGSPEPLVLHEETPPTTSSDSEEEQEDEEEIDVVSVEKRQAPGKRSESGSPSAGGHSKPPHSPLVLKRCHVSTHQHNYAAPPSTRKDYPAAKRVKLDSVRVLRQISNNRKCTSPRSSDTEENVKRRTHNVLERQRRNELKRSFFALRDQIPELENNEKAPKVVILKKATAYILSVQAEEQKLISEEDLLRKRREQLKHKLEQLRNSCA
Chain of Nuclear respiratory factor 1 (Homo sapiens) (Q16656 whole entry, looked up): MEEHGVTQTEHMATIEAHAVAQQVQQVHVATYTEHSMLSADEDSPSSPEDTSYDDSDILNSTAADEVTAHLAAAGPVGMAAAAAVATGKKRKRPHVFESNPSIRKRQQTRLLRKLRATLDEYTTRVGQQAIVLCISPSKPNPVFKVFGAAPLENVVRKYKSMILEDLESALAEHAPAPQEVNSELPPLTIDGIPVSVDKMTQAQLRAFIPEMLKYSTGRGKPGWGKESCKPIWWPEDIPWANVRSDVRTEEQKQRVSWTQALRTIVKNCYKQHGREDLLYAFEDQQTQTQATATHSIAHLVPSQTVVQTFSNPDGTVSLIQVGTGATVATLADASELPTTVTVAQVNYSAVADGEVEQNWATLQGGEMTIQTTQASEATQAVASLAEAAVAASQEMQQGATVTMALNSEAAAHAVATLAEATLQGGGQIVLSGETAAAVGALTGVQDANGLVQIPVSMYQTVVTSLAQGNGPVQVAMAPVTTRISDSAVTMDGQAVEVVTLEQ
Chain of Transcription factor Sp1 (Homo sapiens) (P08047 whole entry, looked up): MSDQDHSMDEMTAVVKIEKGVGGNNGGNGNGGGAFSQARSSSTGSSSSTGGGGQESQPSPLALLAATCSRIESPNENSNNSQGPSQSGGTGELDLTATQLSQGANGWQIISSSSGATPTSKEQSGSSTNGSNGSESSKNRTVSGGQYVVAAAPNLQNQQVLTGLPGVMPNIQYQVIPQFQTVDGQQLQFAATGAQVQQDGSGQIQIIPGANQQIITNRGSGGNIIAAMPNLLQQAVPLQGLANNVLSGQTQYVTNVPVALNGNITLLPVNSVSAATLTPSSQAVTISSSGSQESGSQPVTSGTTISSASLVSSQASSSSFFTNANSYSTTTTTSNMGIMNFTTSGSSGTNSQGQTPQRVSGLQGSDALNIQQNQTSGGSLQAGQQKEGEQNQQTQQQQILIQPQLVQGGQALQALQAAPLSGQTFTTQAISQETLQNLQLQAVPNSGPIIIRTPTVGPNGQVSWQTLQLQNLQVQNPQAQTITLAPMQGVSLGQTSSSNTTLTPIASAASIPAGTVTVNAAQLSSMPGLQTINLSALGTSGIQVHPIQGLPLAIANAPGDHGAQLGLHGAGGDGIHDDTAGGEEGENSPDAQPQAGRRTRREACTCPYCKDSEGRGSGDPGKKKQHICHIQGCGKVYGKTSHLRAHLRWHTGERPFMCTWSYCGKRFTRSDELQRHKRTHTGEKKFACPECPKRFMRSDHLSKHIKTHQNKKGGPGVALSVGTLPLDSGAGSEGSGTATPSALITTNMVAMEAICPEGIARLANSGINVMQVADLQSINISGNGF
Chain of Transcriptional activator Myb (Homo sapiens) (P10242 whole entry, looked up): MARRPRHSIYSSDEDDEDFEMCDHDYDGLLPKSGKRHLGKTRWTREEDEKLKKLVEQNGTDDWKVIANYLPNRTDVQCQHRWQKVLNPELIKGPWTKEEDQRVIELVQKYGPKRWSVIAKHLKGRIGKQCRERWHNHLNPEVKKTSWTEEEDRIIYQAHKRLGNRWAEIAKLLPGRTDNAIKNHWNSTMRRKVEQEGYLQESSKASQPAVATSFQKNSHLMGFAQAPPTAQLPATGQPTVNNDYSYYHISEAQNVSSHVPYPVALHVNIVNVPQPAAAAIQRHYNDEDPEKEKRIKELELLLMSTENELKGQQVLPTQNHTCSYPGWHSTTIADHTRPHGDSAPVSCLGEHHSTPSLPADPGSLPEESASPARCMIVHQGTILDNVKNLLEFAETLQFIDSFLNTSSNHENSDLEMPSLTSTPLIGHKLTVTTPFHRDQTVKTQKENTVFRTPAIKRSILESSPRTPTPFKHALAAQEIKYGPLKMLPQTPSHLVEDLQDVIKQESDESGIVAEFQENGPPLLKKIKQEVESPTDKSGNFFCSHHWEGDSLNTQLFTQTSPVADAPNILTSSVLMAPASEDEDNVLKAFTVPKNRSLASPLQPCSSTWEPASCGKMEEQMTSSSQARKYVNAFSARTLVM

What is called AC50 is the concentration giving half of the maximal activity seen. Turning to `CC(C)COP(=O)(OCC(C)C)OCC(C)C`, the result in assay [1], in [2], in assay [4], in assay [5], in assay [6] and in [7] was inactive. The result in [8], in assay [9], in [11], in assay [12], in assay [13] and in [14] was inactive. The compound was classed as inactive in [15], in assay [16], in assay [18] and in assay [19]. Besides, the concentration at half-maximal activity (AC50) is 128 µM (active) in assay [3], 55.8 µM (active) in [10], 37 µM (active) in assay [17] and 49.8 µM (active) in assay [20].

As for `CC1OC(C)OC(C)O1` (centres undefined), the call in assay [2], in [3], in [4], in assay [5], in assay [6] and in assay [7] was inactive. Besides, the compound was classed as inactive in assay [8], in assay [9], in assay [11], in assay [12], in assay [13] and in assay [14]. In addition, the outcome in assay [16], in assay [17], in [18], in assay [19] and in [20] was inactive.

On to `O=C(O)CCl`, for which the outcome in [1], in assay [2], in assay [4], in assay [5], in assay [6] and in assay [7] was inactive. The call in assay [8], in [9], in [10], in assay [11], in assay [12] and in [13] was inactive. The compound was classed as inactive in [14], in assay [16], in assay [17], in assay [18] and in assay [20].

In the case of `O=c1[nH]c(Cl)c(Cl)cc1Cl`, the call in assay [2], in assay [4], in assay [5], in [6], in [7] and in assay [8] was inactive. Besides, the call in assay [9], in [10], in assay [11], in assay [12], in assay [13] and in assay [14] was inactive. Moreover, the compound was classed as inactive in [15], in assay [16], in [18] and in [19]. For the same compound, the values for the AC50 in [3], in assay [17] and in assay [20] were 15.8 µM (active), 76.3 µM (active) and 14.2 µM (active), respectively.

Take `CCC1CCC(=O)O1` (centres undefined): the outcome in assay [1], in [2], in assay [4], in assay [5], in assay [6] and in assay [7] was inactive. Also, the compound was classed as inactive in assay [8], in assay [9], in assay [10], in assay [11], in assay [12] and in assay [13]. The outcome in assay [14], in assay [15], in [16], in [17] and in assay [18] was inactive.

As to `N#CC(c1ccccc1)c1ccccc1`, the result in [1], in assay [2], in assay [3], in [4], in [5] and in assay [6] was inactive. Also, the outcome in assay [7], in [8], in assay [9], in assay [11], in assay [13] and in assay [14] was inactive. For the same compound, the call in [15], in assay [16], in assay [18] and in assay [19] was inactive. The results for the AC50 in [10], in [17] and in [20] were 30.3 µM (active), 77.9 µM (active) and 83.2 µM (active), respectively.

As to `CC1(C)CC(=O)CC(C)(C)N1[O]`, the result in [1], in assay [2], in [3], in [4], in assay [5] and in assay [6] was inactive. Moreover, the call in assay [7], in assay [8], in assay [9], in [10], in assay [11] and in assay [12] was inactive. Moreover, the result in assay [13], in [14], in assay [15], in [16], in assay [18] and in assay [19] was inactive. For the same compound, in assay [20], the compound was called inactive. In addition, the AC50 in assay [17] is 19.8 µM (active).

The record behind these values is PubChem BioAssay (EPA / NIEHS).
